Source: PubChem (National Center for Advancing Translational Sciences (NCATS))
EPAC1 antagonist: qHTS for Antagonist of cAMP-regulated guanine nucleotide exchange factor 3 (EPAC1): primary screen; EPAC1 GEF assay, Rap1b-BODIPY-GDP exchange fluorescence; Potency, µM (series often up to 115 µM), without a hit: at the top dose activity change, negative = inhibition, most hits filed as inhibitors; hit rate 0.14% among 360,000; AID 720709, 2013;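 also: plate controls were vehicle for no effect and positive control for full effect; nearly all actives have a fitted effect of over 50% in size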
EPAC1 ag: qHTS for Agonist of cAMP-regulated guanine nucleotide exchange factor 3 (EPAC1): primary screen. Potency, µM (titrated, usually from 154 µM), for the others: top-dose activation, usual class: activators. hit rate 0.073% among 360,000. Rap guanine nucleotide exchange factor 3 (Homo sapiens), O95398. AID 720707, 2013. EPAC1 agonist qHTS, biochemical assay; response scale: 100% = response to 6.5 mM cAMP; also: nearly all actives have a fitted effect of over 60% in size
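Nucleotide exchange by EPAC1 (100 nM) on Rap1B–BODIPY-GDP (250 nM) in the presence of 50 uM GDP is tracked fluorescently at 480/540 nm over 30 min. Signals are normalized to a 6.5 mM cAMP control.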
ERG Ets-DNA blk: qHTS for Small Molecule Inhibitors of the ERG Ets/DNA interaction. hit rate 0.028% among 370,000. AID 624246, 2012. fluorescence polarization, His-ERG Ets domain / labelled DNA. Potency, µM (highest dose often 76.9 µM), without a hit: at the highest dose FP activity, negative = inhibition, actives largely listed as inhibitors; active = well fitted inhibition curve with a large enough effect in the polarisation, with a control signal flat; inconclusive = small, poorly fitted or top-dose-only effect, or effect the other way, or a change in a side signal; inactive = no such curve, though single readings can be large or run the other way; the % refers to the polarisation;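 also: polarization taken with two DNA probes labelled with fluorescein and Texas red; % of control where 0% means no effect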
Target sequence (P11308 whole entry, looked up, the tested form may be a part): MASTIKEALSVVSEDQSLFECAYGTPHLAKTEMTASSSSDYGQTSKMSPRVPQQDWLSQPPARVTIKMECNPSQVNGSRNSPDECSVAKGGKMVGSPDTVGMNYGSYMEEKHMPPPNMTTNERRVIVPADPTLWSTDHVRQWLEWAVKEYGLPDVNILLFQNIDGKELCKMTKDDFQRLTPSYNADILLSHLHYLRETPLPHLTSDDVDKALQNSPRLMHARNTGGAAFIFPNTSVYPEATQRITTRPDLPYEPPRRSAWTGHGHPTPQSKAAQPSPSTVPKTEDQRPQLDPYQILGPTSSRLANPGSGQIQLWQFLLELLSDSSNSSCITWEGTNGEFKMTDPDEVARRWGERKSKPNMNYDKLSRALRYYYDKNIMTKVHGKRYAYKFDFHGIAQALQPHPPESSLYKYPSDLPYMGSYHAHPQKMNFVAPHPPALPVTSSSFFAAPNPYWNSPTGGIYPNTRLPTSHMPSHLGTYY
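His-tagged ERG Ets domain (1 uM in the protein solution; 300mM KCl, 50mM Tris-HCl, 1mM EDTA, 1mM DTT, pH 7.5) received compound, then a probe mix of 5 nM fluorescein-DNA and 100nM Texas-615-DNA. Fluorescence polarization was read for both dyes.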
EPAC2 antag: qHTS for Antagonist of cAMP-regulated guanine nucleotide exchange factor 2 (EPAC2): primary screen; Rap guanine nucleotide exchange factor 4 (Homo sapiens), Q8WZA2; EPAC2 GEF exchange of Rap1B-BODIPY-GDP, fluorescence; Potency, µM (highest dose often 114 µM), for inactives: top-dose activity, negative = inhibition, hits mostly inhibitors; hit rate 0.18% among 360,000; also: % is scaled to controls: 0 for no effect and ±100 for the full control effect; nearly all actives have a fitted effect of over 45% in size
RGS4 inh: Inhibitors of Regulator of G Protein Signaling (RGS) 4: qHTS | Transcreener GDP fluorescence polarization, RGS4-accelerated GTP hydrolysis | Potency, µM (doses to about 114 µM), inactives show top-dose activity change, negative = inhibition, hits mostly inhibitors | hit rate 0.039% among 390,000; also: % is scaled to controls: 0 for no effect and ±100 for the full control effect; nearly all actives have a fitted effect of over 75% in size
Target sequence (P49798 whole entry, looked up): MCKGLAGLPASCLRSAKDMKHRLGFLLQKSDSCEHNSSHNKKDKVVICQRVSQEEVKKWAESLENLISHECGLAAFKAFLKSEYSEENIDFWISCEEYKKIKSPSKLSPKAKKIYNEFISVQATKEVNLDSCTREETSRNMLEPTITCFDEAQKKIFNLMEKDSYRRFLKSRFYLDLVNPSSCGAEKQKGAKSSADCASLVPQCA
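MLSMR compounds (23 nl, pin-transferred) preincubated 10 min at room temperature with a 500nM (2x) first reagent, then RGS4 at 900nM (2x) plus Transcreener GDP mix added; fluorescence polarization (620/688 nm) read before and after 90 min at 30 °C.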
EPAC2 agonist: qHTS for Agonist of cAMP-regulated guanine nucleotide exchange factor 4 (EPAC2): primary screen | Rap guanine nucleotide exchange factor 4 (Homo sapiens), Q8WZA2 | EPAC2 activation, biochemical qHTS; response scale: 100% = 6.5 mM cAMP response | Potency, µM (top dose mostly 154 µM), for inactives: at the top dose activation, actives largely listed as activators | hit rate 0.079% among 360,000; also: nearly all actives have a fitted effect of over 50% in size
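Nucleotide exchange monitored as fluorescence drop when BODIPY-GDP leaves Rap1B. Reaction: 100 nM EPAC2, 250 nM RAP1B-BODIPY-GDP, 50 uM GDP, room temperature, kinetic read over 30 min. Activity expressed relative to 6.5 mM cAMP.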
* marks the source's active call; other numbers are inactive results; ! = not confirmed by another sample; [ ] = remark or other dose. The list is not random: actives were taken first. Their share in the collection is about 0.4%. Unless noted, calls follow the shape of the dose curve; as a rule, active = well fitted curve in the direction sought with a large enough effect; inconclusive = small, poorly fitted or top-dose-only effect, or another doubt; inactive = no such curve, though single readings can be large; an effect the other way counts as inactive or inconclusive. Potency is read from the fitted curve at half-maximal effect.

Screening CCN(C(=O)CSc1nc2ccccc2n1CC(=O)Nc1ccc(F)cc1F)c1ccccc1 returned ERG Ets-DNA blk 3% and RGS4 inh 13%.
Screening CCN(CC)c1ccc2cc(C(N)=O)c(=O)oc2c1 returned EPAC1 antagonist 0%, EPAC1 ag 3%, EPAC2 antag -3%, RGS4 inh -10% and EPAC2 agonist 7%.
`Cc1cccc(N2CCN(C(=O)c3ccc4nc(N5CCC(C)CC5)sc4c3)CC2)c1C` gave ERG Ets-DNA blk -2% and RGS4 inh 2%.
N#Cc1c(-c2ccccc2)nc(SCc2cccc(Cl)c2)[nH]c1=O was read as EPAC1 antagonist inconclusive, EPAC1 ag -5%, ERG Ets-DNA blk 1%, EPAC2 antag 89µM*, RGS4 inh -21% and EPAC2 agonist -11%.
COc1ccc(OC)c(-c2csc(NC(=O)COC(=O)c3ccc(NC(=O)CC#N)cc3)n2)c1 was read as EPAC1 antagonist 79µM*, EPAC1 ag 10%, ERG Ets-DNA blk 24%, EPAC2 antag 0%, RGS4 inh 1% and EPAC2 agonist 1%.
For O=C1C=CC(c2ccccc2)(c2ccccc2)CC1 the results were EPAC1 antagonist 4%, EPAC1 ag 1%, ERG Ets-DNA blk -4%, EPAC2 antag 45µM*, RGS4 inh 1% and EPAC2 agonist 12%.
O=C1c2ccccc2C(=O)N1c1nc(-c2cccs2)cs1 was read as EPAC1 antagonist inconclusive, EPAC1 ag 8%, ERG Ets-DNA blk 3%, EPAC2 antag 56µM*, RGS4 inh -23% and EPAC2 agonist 10%.
For CC(C)(C)CC(=O)NCC(c1ccc2c(c1)OCO2)N1CCN(c2ccccc2)CC1 (stereo not given) the results were ERG Ets-DNA blk 1% and RGS4 inh -5%.
O=C(CSc1nc(-c2ccc(F)cc2)nc2ccc(F)cc12)Nc1cccc(C(=O)O)c1 was read as EPAC1 antagonist 71µM*, EPAC1 ag 19%, ERG Ets-DNA blk -2%, EPAC2 antag 5%, RGS4 inh inconclusive and EPAC2 agonist 2%.
NC(=O)c1sc(=S)n2c1[nH]c(=O)c1sccc12 was read as EPAC1 antagonist inconclusive, EPAC1 ag 10%, ERG Ets-DNA blk 16%, EPAC2 antag 40µM*, RGS4 inh -25% and EPAC2 agonist -4%.
`CCN(CC)c1ccc2cc(-c3nnc(-c4ccncc4)o3)c(=O)oc2c1` gave EPAC1 antagonist 24%, EPAC1 ag 25%, ERG Ets-DNA blk inconclusive, EPAC2 antag 101%, RGS4 inh -9% and EPAC2 agonist 100µM*.
For O=S(=O)(Nc1c(Br)cc(Br)c2cccnc12)C1CCCCC1 the results were RGS4 inh 6%.
`Cc1cccc(C(=O)Nc2ccc(N3CCC(N4CCCCC4)CC3)c(C(=O)O)c2)c1` gave ERG Ets-DNA blk -1% and RGS4 inh 21%.
O=C1NN(c2ccc(Cl)cc2)C(=O)/C1=C\c1ccc(-c2cccc(C(=O)O)c2)o1 was read as EPAC1 antagonist inconclusive, EPAC1 ag 2%, ERG Ets-DNA blk -4%, EPAC2 antag -3%, RGS4 inh inconclusive and EPAC2 agonist 0%.
For CCCc1cc(=O)[nH]c(SCC(=O)c2c(N)n(C3CC3)c(=O)[nH]c2=O)n1 the results were EPAC1 antagonist 5%, EPAC1 ag -4%, ERG Ets-DNA blk -5%, EPAC2 antag 4%, RGS4 inh -23% and EPAC2 agonist 8%.
Screening CC(=O)N1C=CN(C(C)=O)C(c2cn(C)c3ccccc23)C1c1cn(C)c2ccccc12 (stereo not given) returned EPAC1 antagonist -7%, EPAC1 ag 18%, ERG Ets-DNA blk 0%, EPAC2 antag 56µM*, RGS4 inh -38% and EPAC2 agonist 9%.
Cc1cc(/C=C2/C(=N)N3C(=NC2=O)SN=C3S(C)(=O)=O)c(C)n1-c1ccccc1F was read as EPAC1 antagonist -2%, EPAC1 ag -5%, ERG Ets-DNA blk 1%, EPAC2 antag -14%, RGS4 inh -2% and EPAC2 agonist -3%.
O=C(N/N=C/c1ccc(-c2ccc(S(=O)(=O)Nc3ncccn3)cc2)o1)c1cc2ccccc2cc1O was read as EPAC1 antagonist 13µM*, EPAC1 ag -1%, ERG Ets-DNA blk 13%, EPAC2 antag -12%, RGS4 inh inconclusive and EPAC2 agonist 1%.
`COc1cc(OC)c2c(c1)OC(c1ccccc1)CC2=O` (stereo not given) gave RGS4 inh 5.3µM*.
`CC1CCN(S(=O)(=O)c2ccc3c(ccc(=O)n3CC(=O)Nc3cccc(F)c3)c2)CC1` gave ERG Ets-DNA blk 1% and RGS4 inh -34%.
`Cc1ccc(Sc2ccc(S(=O)(=O)Nc3ccc(C(=O)O)cc3)cc2)cc1C` gave EPAC1 antagonist 71µM*, EPAC1 ag -6%, ERG Ets-DNA blk 8%, EPAC2 antag inconclusive, RGS4 inh -17% and EPAC2 agonist -3%.
`CCOC(=O)c1sc2nc3c(SCC(=O)O)cc(C(=O)c4ccccc4O)cn3c(=O)c2c1C` gave EPAC1 antagonist -1%, EPAC1 ag 5%, ERG Ets-DNA blk 20%, EPAC2 antag 11%, RGS4 inh -17% and EPAC2 agonist 3%.
For CCSc1nnc(-c2sc3nnc(-c4ccccc4)c(-c4ccccc4)c3c2N)o1 the results were EPAC1 antagonist -11%, EPAC1 ag 2%, ERG Ets-DNA blk -4%, EPAC2 antag 168%, RGS4 inh -28% and EPAC2 agonist 100µM*.
Screening N#C/C(=C\c1ccc(OCc2ccccc2)cc1)C(=O)Nc1nc2c(s1)CCN(Cc1ccccc1)C2 returned EPAC1 antagonist 5%, EPAC1 ag -4%, ERG Ets-DNA blk 7%, EPAC2 antag 37%, RGS4 inh -9%[11.4 µM] and EPAC2 agonist -8%.
COC1=C/C(=C/c2c(N)n3c(nc2=O)sc2cc(S(C)(=O)=O)ccc23)C=CC1=O was read as EPAC1 antagonist -3%, EPAC1 ag 6%, ERG Ets-DNA blk 22%, EPAC2 antag -14%, RGS4 inh 19% and EPAC2 agonist 14%.
CCCn1nc([N+](=O)[O-])c(C(C#N)c2nc3ccccc3o2)c(Cl)c1=O (stereo not given) was read as EPAC1 antagonist -17%, EPAC1 ag -10%, ERG Ets-DNA blk 11%, EPAC2 antag 56µM*, RGS4 inh inconclusive and EPAC2 agonist -28%.
